# MEKK2wt PB1 HTS – raises or lowers MEK5 binding to wildtype human MEKK2 PB1 domain; bead flow cytometry, Alexa488-MEK5 binding to MEKK2 WT; actives lie on both sides; 290,000 compounds, 1.1% hits; binding response (% of control), % at 10 µM; Q9Y2U5; AID 1531; in the data active = binding response below about 67% or above about 130%; inconclusive = no clear call, values can overlap the other calls; inactive = in between
# CRFR2-BP antag – blocks CRF-induced signaling of the CRF-BP/CRF-R2 complex; HEK293 CRF-R2/CRF-BP, CRF-induced calcium fluorescence; AID 588475; 350,000 compounds, 0.59% hits; inhibition, % at 11.8 µM;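 active = inhibition of the ligand-induced calcium signal above about 50% at the single tested concentration, limit read from the data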
# CRFR2-BP ag – CRF-BP/CRF-R2 complex agonism; HEK293 CRF-R2/CRF-BP, calcium dye fluorescence (FLIPR); percent of saturating CRF peptide response; activation, % at 13.2 µM; 350,000 compounds, 0.46% hits;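 active = activation of at least 50%, plus an integration ratio under a set limit after plate pattern correction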;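 also: plate controls were neutral control wells without compound for no effect and CRF at EC100 for full effect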
# MEKK3 PB1 HTS – MEKK3-MEK5 PB1 interaction, increase or decrease. Q99759. bead-based flow cytometry, Alexa488-MEK5 binding to MEKK3; actives lie on both sides; 0 = blocked by unlabeled MEK5, 100 = vehicle. binding response (% of control), % at 10 µM. 290,000 compounds, 1.4% hits;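 active = binding response more than 3 SD above or below the average of its plate-row segment, actives on both sides; inconclusive = wells at one plate position flagged as instrument error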;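 also: Alexa488 bead fluorescence after subtracting the streptavidin-only scavenger bead signal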
# MEKK2mut PB1 HTS – signal of MEK5 binding to mutant human MEKK2 PB1 domain; bead flow cytometry, Alexa488-MEK5 binding to MEKK2 mutant; percent response, % at 10 µM; 290,000 compounds, 0.35% hits; AID 1530; in the data active = percent response above about 24%, passing the limit was not always enough
# ABCB6 inh MLPCN – human ABCB6 transporter inhibition. 360,000 compounds, 0.19% hits. K562-ABCB6 porphyrin accumulation, flow cytometry, 1 h; hits give low values. fluorescence ratio to DMSO, % at 10 µM. AID 602162;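 active = fluorescence ratio to DMSO below 75%, the collection mean minus 3 SD; inconclusive = too few cells collected in the well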;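 also: signal is porphyrin accumulated inside mitochondria; 100% equals median channel fluorescence of DMSO control wells; lower ratio means ABCB6 inhibition with less porphyrin fluorescence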
# Target sequence (Q9NP58 whole entry, looked up): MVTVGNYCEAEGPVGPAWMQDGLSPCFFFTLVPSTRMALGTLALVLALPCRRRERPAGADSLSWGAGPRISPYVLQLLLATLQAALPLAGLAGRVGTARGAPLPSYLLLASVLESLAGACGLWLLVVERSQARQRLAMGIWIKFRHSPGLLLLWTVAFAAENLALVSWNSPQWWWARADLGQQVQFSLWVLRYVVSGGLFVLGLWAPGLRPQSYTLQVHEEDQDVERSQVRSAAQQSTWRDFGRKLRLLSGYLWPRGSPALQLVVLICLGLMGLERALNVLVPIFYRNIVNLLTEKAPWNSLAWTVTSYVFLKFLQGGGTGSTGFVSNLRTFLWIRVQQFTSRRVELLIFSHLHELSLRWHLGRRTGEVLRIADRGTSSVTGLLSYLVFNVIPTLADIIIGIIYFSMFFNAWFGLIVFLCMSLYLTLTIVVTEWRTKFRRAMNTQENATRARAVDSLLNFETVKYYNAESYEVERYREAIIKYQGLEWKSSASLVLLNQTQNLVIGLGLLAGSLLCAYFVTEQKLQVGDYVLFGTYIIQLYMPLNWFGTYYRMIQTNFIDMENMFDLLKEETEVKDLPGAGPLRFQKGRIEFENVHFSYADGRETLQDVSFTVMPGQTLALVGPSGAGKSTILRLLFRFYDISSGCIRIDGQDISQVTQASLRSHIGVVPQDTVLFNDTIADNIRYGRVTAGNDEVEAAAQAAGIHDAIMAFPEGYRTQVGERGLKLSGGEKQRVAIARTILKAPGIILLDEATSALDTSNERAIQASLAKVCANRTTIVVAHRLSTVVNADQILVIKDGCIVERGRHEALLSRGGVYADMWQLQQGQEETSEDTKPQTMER
# MEKK2wt confirm – raises or lowers MEK5 binding to wildtype human MEKK2, retest; shares compounds with MEKK3 PB1 HTS; bead flow cytometry, Alexa488-MEK5 binding to MEKK2 WT; actives lie on both sides; binding response (% of control), % at 10 µM; 5,900 compounds, 2.4% hits; AID 1892; in the data active = binding response below about 16% or above about 210%; inactive = in between
# MEKK2mut-MEK5 – signal of MEK5 binding to mutant human MEKK2, retest; shares compounds with MEKK3 PB1 HTS; bead flow cytometry, Alexa488-MEK5 binding to MEKK2 mutant; percent response, % at 10 µM; 5,900 compounds, 2% hits; in the data active = percent response mostly above about 71%, no sharp cut-off; inactive = mostly below about 38%;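 also: higher means compound restores mutant binding toward wildtype level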
# MEKK3-MEK5 inh – confirmation of inhibitors of MEK5 binding to human MEKK3. shares compounds with MEKK3 PB1 HTS. bead flow cytometry, Alexa488-MEK5 binding to MEKK3; hits give low values. binding response (% of control), % at 10 µM. 5,900 compounds, 1.8% hits;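 active = binding response below 72% of control, or above a set upper limit, though filed actives all read lower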;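 also: 100% = DMSO only wells and 0% = binding blocked by excess unlabeled MEK5; lower values mean stronger disruption of MEK5 binding to MEKK3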
# Active calls of the source: *; ? = inconclusive; · = not tested or not shown; [ ] = another dose, or the depositor's remark. The list is not random: actives were taken first. Their share in the collection is about 2.9%.
SMILES,MEKK2wt PB1 HTS,CRFR2-BP antag,CRFR2-BP ag,MEKK3 PB1 HTS,MEKK2mut PB1 HTS,ABCB6 inh MLPCN,MEKK2wt confirm,MEKK2mut-MEK5,MEKK3-MEK5 inh
OCCCCNCc1ccc(OCc2ccc(Cl)cc2)cc1,181.0*,-9.0,1.1,108.0,37.0*,96.0,107.0,3.0,101.0
O=C(Cc1ccccc1[N+](=O)[O-])Nc1ccc(S(=O)(=O)N2CCCC2)cc1,107.0,·,·,103.0,7.0,97.0,·,·,·
Cc1ccc(C(=O)CSC2=C(C#N)C(c3ccco3)C3=C(CCCC3=O)N2)cc1 (stereo not given),81.0,1.8,-1.1,90.0,-7.0,105.0,·,·,·
COc1ccc(-c2nn(-c3ccccc3)cc2/C=N/O)cc1OC,96.0,2.2,-1.3,93.0,-1.0,102.0,·,·,·
O=[N+]([O-])c1cc(C(F)(F)F)cc([N+](=O)[O-])c1NCCCNc1ccc([N+](=O)[O-])c2cccnc12,102.0,14.0,1.4,68.0*[inhibitor],0.0,94.0,105.0,2.0,101.0
CCCC12CN3CCN(CC(C3)/C1=N\NC(=O)c1ccccc1N)C2,114.0,-8.0,0.7,154.0*,1.0,105.0,99.0,-5.0,101.0
Cn1c(=O)oc2cc(S(=O)(=O)N3CCN(c4ccccn4)CC3)ccc21,64.0,20.9,-3.6,50.0*[inhibitor],-9.0,84.0,108.0,13.0,111.0
Cc1ccc(NC(=O)c2ccc3c(c2)CCN3S(C)(=O)=O)c(C)c1,102.0,17.6,1.2,105.0,2.0,101.0,·,·,·
COC(=O)C(C)N(C#N)c1nc(NC(C)C)nc(SC)n1 (stereo not given),105.0,-9.0,0.4,104.0,10.0,97.0,·,·,·
COc1ccc(C(=O)NCc2nnc(SCC(=O)Nc3ccccc3F)o2)cc1,3.0*[inhibitor],5.4,-0.4,3.0*[inhibitor],-67.0,106.0,105.0,5.0,102.0
Cc1ccc2c(c1)N(S(=O)(=O)c1ccc(F)cc1)C(C(C)(C)C)CO2 (stereo not given),99.0,11.4,-0.2,103.0,-2.0,96.0,·,·,·
NC(=O)C1CCN(C(=O)CCC(=O)c2ccc(F)cc2)CC1,103.0,0.0,-0.7,102.0,2.0,101.0,·,·,·
Nc1nncn1C(=O)CCCN1C(=O)c2ccccc2C1=O,121.0,-10.0,7.7,122.0*,5.0,90.0,107.0,5.0,101.0
CN1C(C(=O)NCc2cccc(C(F)(F)F)c2)CC2Cn3c(nc4cc5ccccc5cc43)C21 (stereo not given),95.0,-3.1,-1.2,96.0,2.0,97.0,·,·,·
NC1=NC[C@H](c2ccccc2)N1CCCCC1CCCCC1,146.0*,-30.9,1.0,111.0,11.0,97.0,124.0,12.0,105.0
NC[C@H](Cc1ccccc1)NCCCCC1CCCCC1,·,-4.7,-1.2,·,·,93.0,·,·,·
CCOC(=O)Cc1csc(NC(=O)c2sc3nc4cc(C)ccc4cc3c2N)n1,93.0,-58.3,16.0,144.0*,13.0,154.0,110.0,13.0,110.0
COc1ccc(CCNC(=O)CN(c2ccc(OC)c(OC)c2)S(C)(=O)=O)cc1OC,119.0,5.7,-1.0,122.0*,5.0,100.0,100.0,2.0,101.0
CCOc1ccc(OCCn2c(S(=O)(=O)O)nc3c(N)ncnc32)cc1,112.0,-4.5,-1.3,111.0,8.0,94.0,·,·,·
CC(NCC(O)COCCC12CC3CC(CC(C3)C1)C2)c1ccccc1 (stereo not given),139.0*,-100.0,23.3,99.0,13.0,99.0,114.0,3.0,98.0
COc1ccc(S(=O)(=O)Nc2cc3c4c(c2)CCN4C(=O)CC3)cc1C,·,15.1,-0.1,·,·,97.0,·,·,·
COc1ccccc1NC(=O)CSc1nncn1-c1ccccc1,103.0,7.1,0.2,101.0,7.0,97.0,·,·,·
COc1ccc(C2=NN(CCC(=O)NC3CCC(C)CC3)C(=O)CC2)cc1 (stereo not given),96.0,-12.7,1.5,95.0,0.0,91.0,·,·,·
N#CCc1ccc(Oc2ccc([N+](=O)[O-])cn2)cc1,52.0,26.6,0.5,48.0*[inhibitor],-19.0,98.0,106.0,7.0,106.0
Cc1cccc(N2C(=O)C(Oc3ccc(Cl)cc3Cl)C2C(=O)O)c1C (stereo not given),108.0,21.5,0.2,139.0*,1.0,102.0,108.0,10.0,104.0
SMILES,MEKK2wt PB1 HTS,CRFR2-BP antag,CRFR2-BP ag,MEKK3 PB1 HTS,MEKK2mut PB1 HTS,ABCB6 inh MLPCN,MEKK2wt confirm,MEKK2mut-MEK5,MEKK3-MEK5 inh
O=C(O)CCCC1(C(=O)O)CCCC1,·,9.6,-4.6,·,·,98.0,·,·,·
CC(C)NC(=O)CSc1ccccc1C(=O)NNC(=O)Cn1ccc(C(F)(F)F)n1,·,13.8,0.3,·,·,98.0,·,·,·
COC(=O)CCC(=O)OC1(C)C(=O)C2=CN(CCN3CCOCC3)C(c3ccc(OC)cc3)=CC2=C(Br)C1=O (stereo not given),149.0*,·,·,127.0,4.0,·,100.0,0.0,100.0
C/C=C/c1ccc(OCC(O)CNCC(c2ccc(OC)cc2)N(C)C)c(OC)c1 (stereo not given),146.0*,9.7,-3.6,111.0,19.0,100.0,120.0,7.0,101.0
COc1cc(C(=O)N2CCN(Cc3ccc4c(c3)OCO4)CC2)cc(OC)c1OC,102.0,7.4,-2.0,99.0,28.0*,96.0,98.0,-1.0,102.0
COc1cccc(CN(C)C(=O)CNC(=O)c2ccc(-c3ccccc3)cc2)c1OC,99.0,22.8,-1.9,102.0,2.0,89.0,·,·,·
O=c1cc(CSc2nnc(COc3ccccc3)o2)c2ccccc2[nH]1,121.0,-15.5,-0.7,125.0*,7.0,92.0,100.0,-1.0,101.0
Cc1ccc(SCc2cc(=O)[nH]c(/N=C(\N)Nc3cccc4ccccc34)n2)cc1,108.0,-40.9,1.0,137.0*,0.0,101.0,101.0,-7.0,104.0
